The values below come from the supplement of paper PMC6607015.

Structures are written as SMILES. Structures can show the parent of a compound that is named as a salt.

Settings in all cases: compound concentration in added solution (µM; 5 µl added to 20 µl cells): 10; 18 h
Assay [1] relates to HeLa MZ. The experiment in a line: LBPA endosome anti-LBPA integrated intensity (sum per cell), Z-score; higher = more LBPA staining. Summed up: (§1)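 Duplicate 384-well imaging plates were prepared with 5 µl of 10 µM compound solution per well, and 3,500 HeLa MZ or A431 cells in 20 µl were added on top. Following 18 h of incubation and fixation in 4% PFA, cells received 6C4 anti-LBPA antibody, filipin, propidium iodide and CellTracker green. Four images per well at 20× were segmented in MetaXpress to yield per-cell integrated LBPA or filipin intensity, whole-cell or within LBPA endosomes. These intensities are reported as Z-scores normalised in AcuityXpress.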

In assay [2] the test system is HeLa MZ. As to the kind of experiment: whole-cell filipin (free cholesterol) integrated intensity, Z-score; higher = more cholesterol staining. Summed up: as §1
Assay [3] relates to HeLa MZ. The experiment in a line: filipin (cholesterol) integrated intensity within LBPA endosomes, Z-score; higher = more cholesterol in LBPA endosomes. The method, boiled down: as §1
Assay [4] concerns A431. As to the kind of experiment: LBPA endosome anti-LBPA integrated intensity (sum per cell), Z-score; higher = more LBPA staining. The method, boiled down:
as §1

Assay [5] concerns A431. The experiment in a line: whole-cell filipin (free cholesterol) integrated intensity, Z-score; higher = more cholesterol staining. The method, boiled down: as §1
Assay [6] has as its system A431. As to the kind of experiment: filipin (cholesterol) integrated intensity within LBPA endosomes, Z-score; higher = more cholesterol in LBPA endosomes. Summed up:
as §1

Consider `COc1ccc(CCN2CCC(Nc3nc4ccccc4n3Cc3ccc(F)cc3)CC2)cc1` [Astemizole], for which the “LBPA endosome anti-LBPA integrated intensity (z-score)” value in assay [1] was -0.627. For the same compound, the “whole-cell filipin (z-score)” value in assay [2] is -1.11. In assay [3], the “filipin (z-score)” value was 2.12.
On to `CC(C)(N)Cc1ccccc1` [Phentermine hydrochloride], for which the “LBPA endosome anti-LBPA integrated intensity (z-score)” value in assay [4] is -0.333; in assay [1], 0.854. The “whole-cell filipin (z-score)” value in assay [5] turned out to be 0.392; in assay [2], 0.563. Further, the “filipin (z-score)” value in assay [6] is -0.29; in assay [3] it was -0.0575.
Regarding `CN[C@@H]1[C@@H](O)[C@@H](O[C@@H]2[C@@H](O)[C@H](O[C@H]3O[C@H](CN)CC[C@H]3N)[C@@H](N)C[C@H]2N)OC[C@]1(C)O.CN[C@@H]1[C@@H](O)[C@@H](O[C@@H]2[C@@H](O)[C@H](O[C@H]3O[C@H]([C@@H](C)N)CC[C@H]3N)[C@@H](N)C[C@H]2N)OC[C@]1(C)O.CN[C@@H]1[C@@H](O)[C@@H](O[C@@H]2[C@@H](O)[C@H](O[C@H]3O[C@H]([C@@H](C)NC)CC[C@H]3N)[C@@H](N)C[C@H]2N)OC[C@]1(C)O` [Gentamicine sulfate], the “LBPA endosome anti-LBPA integrated intensity (z-score)” value in assay [4] is -0.58; in assay [1], -1.17. Besides, the figures for the “whole-cell filipin (z-score)” value in assay [5] and in assay [2] were -1.14 and -0.98, respectively. Besides, the “filipin (z-score)” value is -0.535 in assay [6] and -0.682 in assay [3].
Regarding `C=CCC1(CC(C)C)C(=O)NC(=O)NC1=O` [Butalbital], the “LBPA endosome anti-LBPA integrated intensity (z-score)” value in assay [4] was -0.477; in assay [1], -0.493. The “whole-cell filipin (z-score)” value in assay [5] is -0.608; in assay [2], -0.648. The “filipin (z-score)” value was -0.55 in assay [6] and -0.51 in assay [3].
On to `CN1[C@@H]2C[C@@H](OC(=O)[C@H](CO)c3ccccc3)C[C@H]1[C@@H]1O[C@@H]12` [Scopolamine hydrochloride], for which the “LBPA endosome anti-LBPA integrated intensity (z-score)” value in assay [4] is -0.422; in assay [1], -0.0951. The “whole-cell filipin (z-score)” value in assay [5] is -0.247; in assay [2] it was 0.118. Further, the figures for the “filipin (z-score)” value in assay [6] and in assay [3] were -0.45 and -0.0653, respectively.
Consider `CC(=O)O[C@H]1C[C@@H]2CC[C@@H]3[C@H](CC[C@@]4(C)[C@H]3C[C@H]([N+]3(C)CCCCC3)[C@@H]4OC(C)=O)[C@@]2(C)C[C@@H]1[N+]1(C)CCCCC1` [Pancuronium bromide], for which the “LBPA endosome anti-LBPA integrated intensity (z-score)” value in assay [4] was -0.551; in assay [1], -0.744. The “whole-cell filipin (z-score)” value in assay [5] was 0.0171; in assay [2] it was -0.166. In addition, the “filipin (z-score)” value was -0.527 in assay [6] and -0.532 in assay [3].
`CC[C@@]1([C@@H]2O[C@@H]([C@H]3O[C@@](O)(CO)[C@H](C)C[C@@H]3C)C[C@@H]2C)CC[C@H]([C@]2(C)CC[C@]3(C[C@H](O)[C@@H](C)[C@@H]([C@@H](C)[C@@H](OC)[C@H](C)C(=O)O)O3)O2)O1` [Monensin sodium salt]: the “LBPA endosome anti-LBPA integrated intensity (z-score)” value in assay [1] is -0.505. Also, in assay [2], the “whole-cell filipin (z-score)” value was -1.99. The “filipin (z-score)” value in assay [3] is 0.206.
As for `Fc1ccc(C(OCCN2CCN(CCCc3ccccc3)CC2)c2ccc(F)cc2)cc1`, the “LBPA endosome anti-LBPA integrated intensity (z-score)” value in assay [4] worked out at 3.21. In addition, the “whole-cell filipin (z-score)” value in assay [5] came out at 1.65. Besides, in assay [6], the “filipin (z-score)” value was 2.65.
As for `CC(=O)[C@H]1CC[C@H]2[C@@H]3CC[C@H]4C[C@H](O)CC[C@]4(C)[C@H]3C(=O)C[C@]12C` [Alfaxalone], the entries for the “LBPA endosome anti-LBPA integrated intensity (z-score)” value in assay [4] and in assay [1] were 1.82 and 1.23, respectively. In addition, the “whole-cell filipin (z-score)” value was 0.358 in assay [5] and -0.273 in assay [2]. The “filipin (z-score)” value in assay [6] is 0.378; in assay [3] it was -0.0632.
In the case of `NCCc1c[nH]c2ccc(O)cc12` [Serotonin hydrochloride], the “LBPA endosome anti-LBPA integrated intensity (z-score)” value in assay [4] is -0.716; in assay [1] it was -1.58. In addition, the entries for the “whole-cell filipin (z-score)” value in assay [5] and in assay [2] were -1.04 and -1.21, respectively. For the same compound, the “filipin (z-score)” value is -0.627 in assay [6] and -0.624 in assay [3].
As to `N[C@@H]1C[C@H]1c1ccccc1` [Tranylcypromine hydrochloride], the figures for the “LBPA endosome anti-LBPA integrated intensity (z-score)” value in assay [4] and in assay [1] were -0.505 and -0.919, respectively. Further, the “whole-cell filipin (z-score)” value was -0.309 in assay [5] and -0.693 in assay [2]. For the same compound, the “filipin (z-score)” value is -0.48 in assay [6] and -0.53 in assay [3].
For `O=C1CC[C@@]2(O)[C@H]3Cc4ccc(O)c5c4[C@@]2(CCN3CC2CC2)[C@H]1O5` [Naltrexone hydrochloride dihydrate], the figures for the “LBPA endosome anti-LBPA integrated intensity (z-score)” value in assay [4] and in assay [1] were -0.577 and -0.427, respectively. For the same compound, the “whole-cell filipin (z-score)” value in assay [5] was -0.831; in assay [2], -1. Besides, the “filipin (z-score)” value was -0.48 in assay [6] and -0.466 in assay [3].
Regarding `O=c1c2ccccc2[se]n1-c1ccccc1` [Ebselen], the “LBPA endosome anti-LBPA integrated intensity (z-score)” value in assay [4] is -0.435; in assay [1] it was -0.608. Further, the “whole-cell filipin (z-score)” value was -0.31 in assay [5] and -0.0059 in assay [2]. In addition, the “filipin (z-score)” value is -0.372 in assay [6] and -0.243 in assay [3].
Take `C(#CCN1CCCC1)CN1CCCC1` [Tremorine dihydrochloride]: the figures for the “LBPA endosome anti-LBPA integrated intensity (z-score)” value in assay [4] and in assay [1] were -0.282 and 0.485, respectively. Further, the “whole-cell filipin (z-score)” value in assay [5] is -0.922; in assay [2], -0.198. Moreover, the figures for the “filipin (z-score)” value in assay [6] and in assay [3] were -0.368 and 0.452, respectively.
For the compound `CN1[C@@H]2CC[C@H]1C[C@@H](OC(=O)C(CO)c1ccccc1)C2` (stereo partly specified) [Atropine sulfate monohydrate], the “LBPA endosome anti-LBPA integrated intensity (z-score)” value in assay [4] was -0.568; in assay [1], -0.87. Also, the entries for the “whole-cell filipin (z-score)” value in assay [5] and in assay [2] were -0.533 and -0.945, respectively. Besides, the “filipin (z-score)” value is -0.5 in assay [6] and -0.345 in assay [3].
On to `CC(C)CC(N(C)C)C1(c2ccc(Cl)cc2)CCC1` (stereo unspecified) [Sibutramine HCl], for which the entries for the “LBPA endosome anti-LBPA integrated intensity (z-score)” value in assay [4] and in assay [1] were -0.608 and 0.271, respectively. The results for the “whole-cell filipin (z-score)” value in assay [5] and in assay [2] were -0.397 and -0.373, respectively. For the same compound, the figures for the “filipin (z-score)” value in assay [6] and in assay [3] were -0.534 and -0.424, respectively.
With `CC(C)C[C@H]1C(=O)N2CCC[C@H]2[C@]2(O)O[C@](NC(=O)[C@@H]3C=C4c5cccc6[nH]c(Br)c(c56)C[C@H]4N(C)C3)(C(C)C)C(=O)N12` [Bromocryptine mesylate], the figures for the “LBPA endosome anti-LBPA integrated intensity (z-score)” value in assay [4] and in assay [1] were 0.99 and 2.32, respectively. Moreover, the “whole-cell filipin (z-score)” value in assay [5] came to 1.54; in assay [2], 0.742. Further, the “filipin (z-score)” value worked out at 0.487 in assay [6] and 0.695 in assay [3].
As to `CC(Cc1ccc(O)cc1)NCC(O)c1cc(O)cc(O)c1` (stereo unspecified) [Fenoterol hydrobromide], the “LBPA endosome anti-LBPA integrated intensity (z-score)” value in assay [4] is -0.386; in assay [1] it was 0.00712. The “whole-cell filipin (z-score)” value in assay [5] was -0.429; in assay [2], -0.631. Further, the “filipin (z-score)” value was -0.574 in assay [6] and -0.584 in assay [3].
In the case of `CCC(C)C1O[C@]2(C=C[C@@H]1C)C[C@@H]1CC(C/C=C(\C)[C@@H](OC3C[C@H](OC)[C@@H](OC4C[C@H](OC)[C@@H](O)[C@H](C)O4)[C@H](C)O3)[C@@H](C)/C=C/C=C3\COC4[C@H](O)C(C)=CC(C(=O)O1)[C@]34O)O2` (stereo partly specified) [Avermectin B1a], the “LBPA endosome anti-LBPA integrated intensity (z-score)” value in assay [4] is -0.178; in assay [1] it was 0.136. In addition, the “whole-cell filipin (z-score)” value in assay [5] is -0.0649; in assay [2] it was 0.727. Moreover, the “filipin (z-score)” value was -0.285 in assay [6] and -0.0937 in assay [3].
As to `C=C1CC[C@@]2(O)[C@H]3Cc4ccc(O)c5c4[C@@]2(CCN3CC2CC2)[C@H]1O5` [Nalmefene hydrochloride], the “LBPA endosome anti-LBPA integrated intensity (z-score)” value is -0.278 in assay [4] and 0.776 in assay [1]. The “whole-cell filipin (z-score)” value in assay [5] was -0.193; in assay [2] it was -0.0735. Besides, the “filipin (z-score)” value in assay [6] was -0.304; in assay [3] it was 0.0741.
